Compound activity as filed in PubChem.
PG9 binder: binds the HIV-1 gp120 antibody PG9; TR-FRET gp120-PG9 antibody binding; inhibition, % at 6.7 µM; 360,000 compounds, 0.43% hits; AID 624416; in the data active means inhibition above about 8.5%
RAM inhibit: blocks the yeast RAM network; S. cerevisiae dse1pr::URA3 reporter, 5-FOA growth OD615, 2 d; analog-sensitive cbk1-as2 kinase mutant strain; inhibition, % at 50 µM; 190,000 compounds, 1.8% hits;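 active means inhibition above a set limit, 3 SD over mean compound inhibition, cut at about 8.4% in these data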;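 further: inhibition rescues growth on 5-FOA so higher OD means more RAM inhibition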
EP2 modulator: EP2 receptor (human) modulation; P43116; EP2-expressing cells, cAMP HTRF FRET, PGE2 co-stimulation; induction, % at 25 µM; 260,000 compounds, 0.83% hits;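 active means compounds whose cAMP rise, as percent of the full-agonist control response, exceeds 60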;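 further: rat C6 glioma line stably carrying human EP2 under a CMV promoter; the protocol text gives 20 µM as final concentration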
NR1D1 modulator: modulators of human Rev-erb alpha DNA binding; P20393; Rev-erbα–FITC-DNA binding, fluorescence polarization, 90 min; activity, % at 10 µM; 370,000 compounds, 0.79% hits;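 active means activity above about 14%, limit read from the data; passing the limit was not always enough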
Target sequence (P20393 whole entry, looked up): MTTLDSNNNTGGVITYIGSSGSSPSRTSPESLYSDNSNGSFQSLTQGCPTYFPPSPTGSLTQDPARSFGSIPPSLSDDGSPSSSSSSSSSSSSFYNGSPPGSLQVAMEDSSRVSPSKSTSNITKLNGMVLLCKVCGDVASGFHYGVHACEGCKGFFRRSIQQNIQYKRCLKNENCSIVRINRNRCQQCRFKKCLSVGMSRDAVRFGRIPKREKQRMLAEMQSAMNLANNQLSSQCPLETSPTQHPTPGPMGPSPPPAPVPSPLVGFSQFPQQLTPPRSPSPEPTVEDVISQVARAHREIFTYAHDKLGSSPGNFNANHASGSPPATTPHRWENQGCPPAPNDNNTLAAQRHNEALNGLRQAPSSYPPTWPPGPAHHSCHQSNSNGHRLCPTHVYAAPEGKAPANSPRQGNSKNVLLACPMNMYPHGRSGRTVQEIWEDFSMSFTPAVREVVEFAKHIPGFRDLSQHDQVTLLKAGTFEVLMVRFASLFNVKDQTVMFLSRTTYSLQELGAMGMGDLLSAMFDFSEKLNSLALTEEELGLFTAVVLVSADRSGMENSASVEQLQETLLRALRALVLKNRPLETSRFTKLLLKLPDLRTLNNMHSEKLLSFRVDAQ
SKN-1 inh: blocks SKN-1 activity in C. elegans; C. elegans VP596 Pgst-4::GFP/RFP ratio, acrylamide-induced, 24 h; 360,000 compounds, 0.49% hits; inhibition, % at 21.8 µM;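 active means interference check ratio from 0.5 to 1.5 plus GFP to RFP signal ratio inhibition reaching or exceeding a fixed threshold, cut at about 30% in these data, passing the limit was not always enough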
EP2 antag: EP2 receptor (human) inhibition; P43116; C6 glioma cells expressing human EP2, cAMP TR-FRET; cells stimulated with saturating PGE2; inhibition, % at 25 µM; 260,000 compounds, 0.52% hits; AID 1422;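 active means percent inhibition above 40 after rounding to a whole number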;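 further: rat C6 glioma host cells with rolipram phosphodiesterase inhibitor present; the protocol text gives 20 µM as final concentration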
A number is an active result; – = inactive; · = no result given; ! = not confirmed by another sample. An excerpt weighted towards active compounds, which were near 2.9% of everything screened.

SMILES | PG9 binder | RAM inhibit | EP2 modulator | NR1D1 modulator | SKN-1 inh | EP2 antag
COc1cccc(NC(=O)Nc2ccc(C(C)(C)C)cc2)c1 | – | 9.9 | – | – | – | –
CCc1ccc(S(=O)(=O)/N=C2/C=C(Sc3ncn[nH]3)C(=O)c3ccccc32)cc1 | · | – | – | · | – | 61
CC(C)C(C(=O)Nc1ccc(N2CCOCC2)cc1)N1C(=O)c2ccccc2C1=O (configuration not stated) | – | 9.3 | – | – | – | –
O=S(=O)(c1ccc(-n2cnnn2)cc1)N(C1CCCCC1)C1CCCCC1 | – | – | 64 | – | – | –
CCN(Cc1ccccc1)C(c1cc2cc(C)c(C)cc2[nH]c1=O)c1nnnn1C1CCCCC1 (configuration not stated) | · | · | – | · | · | –
CC(C)(C)N=C1NN=C(c2ccc(Cl)cc2)CS1 | – | · | – | – | 50.6 | –
Cc1cc(C)c2[nH]c(=O)c(CN(CCN(C)C)C(=S)NCC3CCCO3)cc2c1 (configuration not stated) | · | · | – | · | · | –
O=C(C1CCCCC1)N1CCC(n2nc(-c3ccco3)ccc2=O)CC1 | · | · | – | · | · | ·
CC(C)OCCCNC(=O)c1c(N)n(/N=C/c2cccs2)c2nc3ccccc3nc12 | – | 11 | – | – | – | ·
c1cncc(-c2noc(-c3cccc4ccccc34)n2)c1 | – | – | – | – | – | –
CC1(C)OC(c2ccccc2)=C/C(=C/C=C2C(=O)c3ccccc3C2=O)O1 | – | – | – | – | 60 | –
CC(C)NC(=O)c1cc2c(=O)n3ccccc3nc2s1 | – | · | · | – | – | ·
O=C(CN1CCC(O)(c2ccccn2)CC1)NC(c1ccccc1)c1ccccc1 | · | · | – | · | · | –
N#CCCn1cc(C(=O)Nc2ccc(C(=O)O)cc2)c(-c2ccc([N+](=O)[O-])cc2)n1 | – | 8.8 | – | – | – | –
C(/C=C/c1ccccn1)=C\c1ccccc1 | – | · | · | – | 64 | ·
FC(F)(F)c1cc(-c2ccccc2)nc(-n2cc(Cl)cn2)n1 | – | – | – | – | – | –
COc1ccc2c(c1)CCc1c(-c3noc4c3CCc3cc(OC)ccc3-4)noc1-2 | · | · | – | · | · | 45
CCCCCCCCn1c(N2CCN(c3cccc(Cl)c3)CC2)nc2c1c(=O)[nH]c(=O)n2C | – | 9.1 | – | – | – | –
O=c1[nH]c2ccc(S(=O)(=O)NCC3CCCN(Cc4ccccc4)C3)cc2[nH]1 (configuration not stated) | · | · | – | · | · | –
CCC(C)n1cnc2c(c1=O)c1nc3ccccc3nc1n2Cc1ccc2c(c1)OCO2 (configuration not stated) | · | 10 | – | · | · | –
CN(C)CCNc1ncnc2c1sc1nc(N3CCCC3)c3c(c12)CC(C)(C)OC3 | – | · | – | – | 49.7 | –
CCCNC(=O)c1ccc2c(c1)C1C3CCC(C3)C1C(c1ccccc1)N2 (configuration not stated) | – | – | – | · | 48 | –
COc1ccccc1C1(NC(=O)c2cccc3c2C(=O)N(C)C3)CCCC1 | · | · | – | · | · | –
Clc1ncccc1-c1nnn(-c2ccccc2)n1 | – | – | – | – | – | –
Cc1cc(C(=O)CSc2nn3c(=O)c(C(C)(C)C)nnc3s2)c(C)n1-c1ccc(F)cc1 | – | – | – | – | – | 44
SMILES | PG9 binder | RAM inhibit | EP2 modulator | NR1D1 modulator | SKN-1 inh | EP2 antag
CCC(Sc1nc2c(cnn2-c2ccc(Cl)cc2)c(=O)[nH]1)C(=O)OC (configuration not stated) | – | – | – | – | – | –
Cc1ccc(-c2cc(C(=O)N/N=C/c3c[nH]c4ccccc34)[nH]n2)cc1 | – | – | – | – | – | 57.7
Cc1ccc2nc(N3C(=O)C(O)=C(C(=O)c4ccc(C)o4)C3c3ccco3)sc2c1 (configuration not stated) | – | · | – | – | – | 49
COc1cc(OC)c(-c2nc3cnccn3c2NCc2ccccc2)cc1OC | · | · | – | · | · | ·
CCC(c1nnnn1CCOC)N1CCN(c2ccccc2)CC1 (configuration not stated) | · | · | – | · | · | –
Cc1ccc(NC(=O)COC(=O)CCNS(=O)(=O)c2c(Cl)cccc2Cl)cc1 | – | · | · | – | – | ·
Nc1nc(-c2ccc(Oc3ccccc3)cc2)cs1 | – | · | · | – | 44 | ·
COc1ccc(C)cc1NC(=O)C(Sc1nnc(Nc2cc(C)ccc2OC)s1)c1ccccc1 (configuration not stated) | – | 8.5 | – | – | – | –
CCCn1c(SCC(=O)Nc2nc3ccc(OC)cc3s2)nnc1-c1cccnc1 | · | · | – | · | · | –
O=C1NC(c2ccccc2)=C(c2nc3ccccc3s2)C(c2ccc(F)cc2)N1 (configuration not stated) | – | – | – | – | – | –
CCOc1ccccc1C(=O)N[C@H](C(=O)OCc1cc([N+](=O)[O-])cc2c1OCOC2)C(C)C | – | 8.8 | – | – | – | –
C=CCn1c(NCc2ccc(OC)cc2)nc2c1c(=O)[nH]c(=O)n2C | · | · | – | · | · | –
CCOc1ccc(/C=c2\sc3nc(-c4ccco4)nn3c2=O)cc1OCC | – | – | 75 | – | – | –
CN1CCN(C(=O)CN2N=C(C(C)(C)C)Cn3c(cc4sccc43)C2=O)CC1 | · | · | – | · | · | –
CCNC1=C(Cl)C(=O)c2ccccc2C1=O | – | – | – | – | 37 | –
COc1ccc(Nc2cnn(-c3nc4ccccc4s3)c(=O)c2Cl)cc1 | – | – | – | – | – | 61
COc1ccc(C(=O)N(Cc2cc3cc(C)ccc3n3nnnc23)C2CCCC2)cc1 | · | · | – | · | · | –
COc1ccc(OC)c(COC(=O)c2cc([N+](=O)[O-])ccc2N2CCOCC2)c1 | – | · | · | – | – | ·
COc1ccccc1C1CN(c2ccccc2)N=C1c1cccs1 (configuration not stated) | – | – | 68 | – | – | –
Cc1ccc(C(=O)Oc2cccc(NC(=O)c3ccccc3)c2)cc1C | – | 10 | – | – | – | –
CCN1CCN(C(=O)c2cccs2)CC1 | · | · | – | · | · | –
Clc1ccc(-c2csc(-c3cccnc3)n2)s1 | – | · | – | – | 92 | –
CCc1ccc2[nH]c(=O)c(CN(Cc3cccs3)Cc3nnnn3Cc3ccco3)cc2c1 | · | · | – | · | · | –
CC1CCCN(c2nc3c(c(=O)[nH]2)CCN(Cc2ccc(F)cc2)C3)C1 (configuration not stated) | · | · | – | · | · | –
O=S(=O)(Nc1ccc(O)cc1)c1cccs1 | · | · | – | · | · | –
O=C(Nc1ccc(C(=O)O)cc1)/C(=C\c1ccc2c(c1)OCO2)NC(=O)c1ccccc1 | – | 9.2 | – | – | – | –
Cc1cccc(NC(=O)c2sc(NC(=O)C(C)C)c(C#N)c2C)c1C | · | · | – | · | · | –
Cc1ccc(N(CC(=O)NCCSc2nc3ccccc3s2)S(=O)(=O)c2ccccc2)c(C)c1 | – | 9.2 | – | – | – | –
CCN(CC)S(=O)(=O)c1ccc(OC)c(NC(=O)CSc2ccccc2)c1 | – | – | – | – | – | –
CCCCN1/C(=C/c2ccc3ccccc3[n+]2CC)Sc2ccccc21 | · | – | – | · | 36 | –
